Experimental findings from PMC9574860, “Chemical Toolkit for PARK7: Potent, Selective, and High-Throughput” (Journal of Medicinal Chemistry, 2022) are described below.

Screen size: about 7,900 compounds; about 400 (5.1%) showed an effect of 50% or more. The list comes from a sample in which strong results are over-represented; it also holds similar structures and randomly drawn compounds.

For this assay, the target named is Parkinson's disease protein 7 (PARK7/DJ1) (human, UniProt Q99497). The assay can be described thus: primary screen, percent inhibition; read as competition with a fluorescent probe by fluorescence polarization; higher = more effect of the substance. The note with it: 100 µM. Summed up: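 Covalent fragments at 100 μM final were incubated 2 h with 0.2 μM PARK7, then 20 nM probe JYQ-107 added for a further 2 h. Fluorescence polarization read at 480/520 nm; relative FP loss versus reference controls gave remaining enzyme activity.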
Chain of Parkinson's disease protein 7 (PARK7/DJ1) (Q99497 whole entry, looked up, the tested form may be a part): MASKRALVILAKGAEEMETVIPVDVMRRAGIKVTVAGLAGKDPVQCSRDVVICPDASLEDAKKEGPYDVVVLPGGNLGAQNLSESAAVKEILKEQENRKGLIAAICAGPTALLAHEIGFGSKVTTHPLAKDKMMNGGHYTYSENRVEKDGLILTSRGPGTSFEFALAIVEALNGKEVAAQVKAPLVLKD
`C=CC(=O)NCC1CCN(c2ccncc2)CC1`: the Inhibition % is recorded as 15.3%.
To `O=C(NCC(F)(F)F)n1ccnc1` belongs 6.27%; to `C=CC(=O)N1C[C@]2(C)COC[C@]2(C)C1`, 9.62%; to `Cc1cc(C(=O)CCl)c(C)n1C(C)C`, 96.9%.
Turning to `Sc1nncc2ccccc12`, the Inhibition % is given as 8.48%.
To `C=CC(=O)N1CCN(C(=O)CC(F)(F)F)CC1` belongs 12.4%; to `CSC1(C(=O)Nc2cccc(S(=O)(=O)F)c2)CC1`, 101%; to `Cc1cc(C(=O)CCl)c(C)n1C`, 72.1%.
The same measure for `O=C(CCl)NCc1ccc(N2CCOCC2)nc1`: 15.2%; for `NC(=O)c1csc(C(=O)CCl)c1`: 101%; for `N#Cc1cnn(Cc2ccc(S(=O)(=O)F)cc2)c1`: 7.21%.
The same measure for `CC(=O)N1c2ccc(C(=O)CCl)cc2CC1C` (stereo not shown): 5.96%; for `CC(c1ccc(F)c(F)c1)N(C)C(=O)CCl` (stereo not shown): 92.5%; for `COc1cc2c(B3OC(C)(C)C(C)(C)O3)cn(C)c2cn1`: 6.59%.
`N#CC1(CCCl)CCCCC1`: the Inhibition % was found to be 3.15%.
The same measure for `CN(c1ccn(C)n1)S(=O)(=O)c1ccccc1S(=O)(=O)F`: 97.9%.
In the case of `CC1(C)OB(c2cccc(CN3CCCC3)c2)OC1(C)C.Cl`, the Inhibition % is 6.39%.
To `CN(Cc1cc(C#N)ccc1F)C(=O)CCl` belongs 50.3%; to `COc1ccc(C(=O)NNC(=O)CCl)cc1`, -3.11%; to `Cc1noc(C)c1CNC(=O)CCl`, 46.7%.
To `c1cc2ccc(OCC3CO3)cc2[nH]1` (stereo not shown) belongs 5.75%; to `Cc1cc(C)n(CCCNc2ccnc(C#N)c2)n1`, 3.45%.
For `NC(=O)Nc1ccc(C(=O)CCl)cc1`, the Inhibition % was 89.6%.
To `ClCCCc1nc2ccccc2o1` belongs 16.4%.
`O=Cc1cccc(C(=O)O)c1O`: the Inhibition % was 24.2%.
To `Cc1cc(CN(C)c2ccc(C#N)nc2)no1` belongs -2.05%.
Turning to `O=C1NC(c2ccccc2)C12CCCC2` (stereo not shown), the Inhibition % is recorded as 3.32%.
Turning to `C=CC(=O)NCC1CC2(CCOCC2)CO1` (stereo not shown), the Inhibition % came to 5.16%.
The same measure for `Cn1c(=O)c2c(nc(Cl)n2CCS(=O)(=O)F)n(C)c1=O`: 3.18%.
To `CN(c1ccccc1)S(=O)(=O)C=Cc1ccccc1` belongs 4.34%; to `Cc1nc(C#N)c(NC(=O)CSCC2CCCCO2)o1` (stereo not shown), 12.5%.
For the molecule `CS(=O)(=O)c1ccc(OCCCl)cc1`, the Inhibition % was 4.09%.
The same measure for `C=CC(=O)NCC1(C)CCOC2(CCC2)C1` (stereo not shown): 13.5%; for `CCN(CC)C(=O)c1ccc(NC(=O)CCl)cc1`: 43.2%.
Take `N#Cc1ncn(CCOc2ccccc2Cl)n1`: the Inhibition % is 8.15%.
To `O=C(O)CC1CC(=O)N1` (stereo not shown) belongs 65.7%; to `CC(C)c1ccc(NC(=O)Cn2cnc(C#N)n2)cc1`, 22.6%.
To `O=C(c1cccs1)N1CCCCC1CCS(=O)(=O)F` (stereo not shown) belongs 84.1%.
To `O=C(O)CCc1ccc(S(=O)(=O)F)cc1` belongs 82.3%.
Take `CCCOc1cc(C)c(C)cc1S(=O)(=O)n1ccnc1C`: the Inhibition % is 8.09%.
The same measure for `CCCC(NC(=O)CCl)c1ccccc1` (stereo not shown): 14.5%.
Regarding `O=C(CCl)Nc1ccc2ccccc2c1`, the Inhibition % was 55.8%.
To `Cc1cc(C(=O)CCl)c(C)[nH]1` belongs 98.2%; to `O=C1OCCC1N1CCN(C(=O)c2cccc(F)c2)CC1` (stereo not shown), 8.98%.
To `CCc1nccn1S(=O)(=O)c1ccc(Cl)c(C)c1` belongs 1.29%; to `CSc1ccc(C(=O)CCl)cc1NC(C)=O`, 37.7%.
The same measure for `COC(=O)c1cccc(NC(=O)CCl)c1`: 25.2%; for `Cn1nccc1C12CCOCC1O2` (stereo not shown): 9.22%; for `O=C(CCl)NCC1CCOC1` (stereo not shown): 8.14%.
Take `Cc1cc(B2OC(C)(C)C(C)(C)O2)ccc1N`: the Inhibition % turned out to be 8.63%.
The same measure for `O=C(CCl)NCc1ccc(N2CCOCC2)c(F)c1`: 10.8%.
To `CC(NC(=O)CCl)c1cccs1` (stereo not shown) belongs 9.37%.
To `Cc1ccc(NS(=O)(=O)CCCS(=O)(=O)F)nc1` belongs 80.1%; to `Cc1nnc(CN(C#N)c2ccc(F)c(Cl)c2)o1`, 5.26%.
Regarding `NC(=O)C1CCCN(C(=O)CCl)C1` (stereo not shown), the Inhibition % is on record as 35.5%.
The same measure for `Cc1cc(CNC(=O)CCl)ccc1F`: 18%; for `Cc1[nH]c(C#N)cc1C(=O)O`: 6.7%; for `O=C(CCl)NN(c1ccccc1)c1ccccc1`: 10.3%.
To `N#Cc1nc(N2CCCC(N3CCNC3=O)C2)ccc1Cl` (stereo not shown) belongs 1.45%; to `O=C(CCl)N1CCc2[nH]c3ccccc3c2C1`, -3.49%; to `COCc1ccc(SC(=O)N(C)C)cc1`, 7.64%.
Take `CCc1ccc(NC(=O)CCl)cc1`: the Inhibition % stood at 99.1%.
To `C=CC(=O)NCc1cccc(C(=O)NC(C)(C)C)c1` belongs 9.53%; to `O=c1[nH]c(S)nc2[nH]ncc12`, 4.43%; to `CCCN1CCN(c2oc(-c3ccco3)nc2C#N)CC1`, 9.64%.
Take `O=C(CCl)NCc1ccc(-c2ccc(Cl)cc2)o1`: the Inhibition % is 18.1%.
To `COc1ccccc1CS` belongs 1.46%; to `Cc1n[nH]c(C)c1CNc1ccc(Cl)c(C#N)n1`, 1.98%.
The same measure for `C=CC(=O)NCc1noc2c1CCCC2`: 4.47%; for `CCN(c1ccc(C(=O)CCl)cc1)S(C)(=O)=O`: 95.1%.
In the case of `O=S(=O)(F)c1coc2ccccc12`, the Inhibition % was determined as 10.5%.
To `O=C(CCl)N1CCC(C(=O)N2CCCCC2)CC1` belongs 18.3%.
The same measure for `CC1(C)OB(c2ccc(N)cc2)OC1(C)C`: 5.89%.
To `CN(Cc1ccc(Cl)s1)C(=O)CCl` belongs 30.4%.
Regarding `COc1cccc(NC(=O)CCl)c1`, the Inhibition % is reported as 19.1%.
To `COc1cc(S(=O)(=O)F)ccc1O` belongs 17.3%; to `C=CC(=O)N1CCCC(n2ccnn2)CC1` (stereo not shown), 11.9%; to `O=C(CCl)c1ccc(C(F)(F)F)cc1`, 12%.
Consider `N#CN(CC(=O)N1CCNC1=O)c1ccccc1`, for which the Inhibition % came out at 3.42%.
On to `CC(=O)Nc1cccc2c1CCN(C1CC(C)OC1=O)C2` (stereo not shown), for which the Inhibition % was 1.86%.
The same measure for `O=C(c1ccccc1)N1CCCC(CS(=O)(=O)F)C1` (stereo not shown): 71.4%.
Consider `COc1ccc(CNC(=O)CCl)cc1OC`, for which the Inhibition % is on record as 6.67%.
To `C=CC(=O)N[C@H]1C[C@H](C)S(=O)(=O)c2sccc21` belongs 7.51%; to `Cc1cc(C(=O)Nc2cccc(S(=O)(=O)F)c2)nn1C(C)(C)C`, 32.8%; to `N#Cc1ncccc1OCCc1ccccc1`, 13.6%.
The same measure for `CC(C)c1nc(C(C)Nc2ccc(C#N)nc2)cs1` (stereo not shown): 3.63%.
To `Cc1cc(C)nc(S)c1` belongs 6.52%; to `CCCn1nc2c(cc1=O)CN(C1CC(C)OC1=O)CC2` (stereo not shown), 86.8%.
Consider `Cn1ccnc1C(=O)CCl`, for which the Inhibition % was 32.3%.
To `O=C(CN1CCSC1=O)Nc1ccc(Cl)c(Cl)c1` belongs 0.617%; to `CC(=O)c1oc2ccccc2c1NC(=O)CCl`, 9.9%; to `O=C(O)CNS(=O)(=O)C=Cc1ccccc1`, 84.3%.
For the molecule `OC1(C2CO2)CCOCC1` (stereo not shown), the Inhibition % was determined as 7.63%.
To `Cc1ccoc1C(=O)Nc1cccc(S(=O)(=O)F)c1` belongs 7.02%.
As for `Cc1cccc(NC2C=CS(=O)(=O)C2)c1` (stereo not shown), the Inhibition % was 7.19%.
To `Cl.O=C(CCl)N1CCN(Cc2ccccc2)CC1` belongs 7.64%; to `O=C(O)CC1(CS)CC1`, 80.8%.
Turning to `CC1(C)OB(c2ccnn2-c2ccccc2)OC1(C)C`, the Inhibition % was 14.9%.
The same measure for `N#Cc1ncn(CCC(=O)NCc2ccc(F)cc2)n1`: 7.22%; for `Cn1cnc(NS(=O)(=O)c2ccc(S(=O)(=O)F)cc2)n1`: 5.05%; for `CN(Cc1ccccc1Cl)C(=O)n1ccnc1`: 2.68%.
The same measure for `CC1(C)OB(c2cccc3c2CCC3)OC1(C)C`: 3.3%; for `CCOc1ccc(S(=O)(=O)n2nc(C)cc2C)cc1`: 3.86%.
`CCCn1c(C)cc(C(=O)CCl)c1C`: the Inhibition % came out at 56%.
To `COc1ccc(N(CC(F)(F)F)C(=O)CCl)cc1` belongs 36.5%.
The same measure for `O=C1OCCC1Sc1ncnc2ccsc12` (stereo not shown): 3.13%; for `Cl.NCC1OB(O)c2ccccc21` (stereo not shown): 3.67%.
The same measure for `CN(C)c1ccc(NS(=O)(=O)C=Cc2ccccc2)cn1`: 69.9%; for `O=C(CCl)c1ccc2c(c1)CCN(C(=O)C(F)(F)F)C2`: 2.68%; for `O=C(CCl)c1ccc2[nH]c(=O)oc2c1`: 2.68%.
For `Cc1csc(NC(=O)CCN2C(=O)CCC2=O)n1`, the Inhibition % turned out to be 5.08%.
Consider `CCC1(C)NC(=O)N(NC(=O)CCl)C1=O` (stereo not shown), for which the Inhibition % is 9.56%.
On to `O=C(CCCl)NC1CCCCC1`, for which the Inhibition % is reported as 3.8%.
`Cc1ccc2cccc(OC(=O)N3CCCC3)c2n1`: the Inhibition % was 13.5%.
Take `C=CC(=O)N1CCOCC1CC` (stereo not shown): the Inhibition % is reported as 7.47%.
To `CC1(C)OB(c2cc(Cl)ccc2N)OC1(C)C` belongs 13.4%; to `O=C1CCC(=O)N1CC(=O)N1CCCc2ccccc21`, 10.8%.
To `CN(C(=O)CC1OCCCO1)C1CCCCC1` belongs 3.82%.
The same measure for `Cc1nc(C2CC2)nc(S)c1C(=O)O`: 51.1%; for `N#Cc1ccc(C(=O)CCl)cc1`: 18.8%.
Take `CN(Cc1ccccc1)C(=O)C=CC(=O)O`: the Inhibition % is 23.5%.
As to `O=C1CCc2cc(OCCCl)ccc2N1`, the Inhibition % came to 6.21%.
To `Cl.NC1C=CS(=O)(=O)C1` (stereo not shown) belongs 9.63%; to `CC(C)NC(=O)C(C#N)=Cc1cc(F)ccc1F`, 1.67%; to `O=C(CCl)N1CCN(c2ccccc2[N+](=O)[O-])CC1`, 80.7%.
The same measure for `CC1(C)NC(=O)N(CCS(=O)(=O)F)C1=O`: -4.21%; for `CC(=O)SCCc1csc(-c2ccccn2)n1`: 9.81%.
In the case of `N#CN(Cc1ccc(C(N)=O)cc1)c1ccc(F)cc1`, the Inhibition % is listed as 3.09%.
The same measure for `N#Cc1ccc(N2CCCC(C(N)=O)C2)cn1` (stereo not shown): 6.47%; for `C=CC(=O)NC1CC(OC)C12CCC2` (stereo not shown): 3.73%; for `Cn1ccc(NS(=O)(=O)c2cccc(S(=O)(=O)F)c2)n1`: 97.7%.
The same measure for `CC(C)CN1CCN(c2ccc(C#N)nc2)C(C)C1=O` (stereo not shown): 5.84%; for `NC(=O)N1CCc2cc(S(=O)(=O)F)ccc21`: 10.9%.
